The record followed here is PubChem BioAssay AID1220 (Sanford-Burnham Center for Chemical Genomics, 2008).

Hit rate of the full screen: of about 190,000 compounds, about 1,300 (0.68%) were called active. This excerpt belongs to a sample that is enriched for actives. A number with no mark means an inactive call. Cut-off read from the data, not from the text of the source: active = inhibition above about 50%; inactive = the rest.

Mannose-6-phosphate isomerase (Homo sapiens), sequence (P34949 whole entry, looked up): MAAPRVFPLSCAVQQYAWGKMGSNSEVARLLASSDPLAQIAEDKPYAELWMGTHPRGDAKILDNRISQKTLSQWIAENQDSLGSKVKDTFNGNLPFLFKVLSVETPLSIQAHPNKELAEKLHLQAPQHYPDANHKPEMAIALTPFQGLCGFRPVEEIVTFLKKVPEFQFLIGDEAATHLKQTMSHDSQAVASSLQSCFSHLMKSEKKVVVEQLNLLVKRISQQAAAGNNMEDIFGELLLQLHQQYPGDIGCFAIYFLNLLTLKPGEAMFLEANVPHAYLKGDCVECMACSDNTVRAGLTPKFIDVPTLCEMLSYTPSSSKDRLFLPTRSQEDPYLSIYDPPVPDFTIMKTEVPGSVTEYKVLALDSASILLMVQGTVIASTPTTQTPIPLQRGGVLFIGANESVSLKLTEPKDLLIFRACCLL

The experiment addresses Mannose-6-phosphate isomerase (Homo sapiens) (UniProt P34949). As to the kind of experiment: MPI inhibition at elevated mannose 6-phosphate – biochemical, fluorescence intensity, high mannose 6-phosphate, primary screen (AID 1220). The conditions noted are these: recombinant PMI enzyme, coupled fluorescence intensity; at 20 µM; stronger effect = higher value.
Turning to `COC(=O)CCC/C=C1/SCC(NC(=O)c2ccccc2)/C1=N/O` (stereo not given), the inhibition is -7.4%.

In the case of `O=C(O)c1cc(Cl)c(Cl)cc1C(=O)Nc1cccc2ncccc12`, the inhibition was 54.8% (active).

Take `COc1ccc(/C=C/C(=O)NC(=S)N2CCN(C)CC2)cc1`: the inhibition is -10.4%.

Consider `O=C(CCNC(=O)Cn1ccc2ccccc2c1=O)NCCCN1CCN(c2ccccc2F)CC1`, for which the inhibition is 54.6% (active). Regarding `CCOC(=O)Cn1cc(/C=C/[N+](=O)[O-])c2ccccc21`, the inhibition is 8.7%.

Take `CN(C)N1C(N)=C(C#N)C(c2ccsc2)C2=C1CC(C)(C)CC2=O` (stereo not given): the inhibition was 18.1%. Consider `Cc1ccc(C2C(C#N)=C(N)N(N(C)C)C3=C2C(=O)CCC3)cc1` (stereo not given), for which the inhibition was 57.8% (active). To `CCCCCCCCCCCCCCCC[n+]1cccc2ccccc21` belongs -9.4%. To `CCc1nnc(NC(=O)CSc2nnc3c4ccccc4n(C)c3n2)s1` belongs 2%; to `Cc1nn2cnc3sc4c(c3c2nc1=O)CCCC4`, 1.4%. In the case of `Cc1ccccc1Cc1ccc(Cl)nn1`, the inhibition is -8.8%.

Regarding `CCOc1ccc(/C=C/[N+](=O)[O-])c2ccccc12`, the inhibition was 55.6% (active). `COc1ccc(-n2cnc3cc([N+](=O)[O-])ccc32)cc1`: the inhibition was 3.2%. To `CC(C)C(=O)NC(c1ccco1)c1ccc2cccnc2c1O` (stereo not given) belongs 37.8%.

In the case of `Cc1ccc(C)c(S(=O)(=O)N/N=C2/CCCc3ccccc32)c1`, the inhibition was -29.2%. With `O=[N+]([O-])c1ccc(OCCN2CCNCC2)cc1`, the inhibition is -5.8%. As to `CCCCOc1ccc(C(=S)N2CCC(C(N)=O)CC2)cc1`, the inhibition is 9.1%. As for `CC(=O)N1c2ccccc2C(C)(C)C2CCC(C)CC21` (stereo not given), the inhibition was -3.5%. To `CNC[C@H](O)c1ccc(O)c(O)c1` belongs 59% (active). For the compound `O=C(O)c1[nH]c2ccccc2c1C=NCc1ccccc1Cl`, the inhibition is -5%. In the case of `CCOc1c(OC(C)=O)ccc(/C=C/c2ccc3cccc(OC)c3n2)c1[N+](=O)[O-]`, the inhibition was 11.3%. As for `O=C(C/C=N/OCc1ccccc1F)c1cnc(-c2ccc(Cl)cc2)s1`, the inhibition is 1.3%. To `CC1CCCCC1N1CCN(C(=O)c2cccc(F)c2)CC1` (stereo not given) belongs -10.5%; to `Cc1cccc(-c2nc(CS(=O)CC(=O)N3CCCCC3)c(C)o2)c1` (stereo not given), 5.1%.

Take `COc1ccc(/C=N/NC(=O)c2cccc(NC(C)=O)c2)c(C(=O)O)c1OC`: the inhibition is -6.4%. To `CC(=O)C1=C(C)OC(N)=C(C#N)C1c1cccnc1` (stereo not given) belongs 42.6%; to `CCN(CC)c1ccc(/C=N/N2C(=O)c3ccccc3C2=O)c(O)c1`, -18.7%.

`O=S(=O)(NCCNc1ncc(C(F)(F)F)cc1Cl)C(F)(F)F`: the inhibition is 6.3%.

Turning to `C=CCOc1c(Br)cc(CNc2ccc(NC(=O)C(C)C)cc2)cc1OCC`, the inhibition is 22.7%. To `NC(=O)NC(=O)CC1S/C(=N/N=C/c2ccccc2)NC1=O` (stereo not given) belongs -2%. To `CCN(CC)c1cc(NCCO)c([N+](=O)[O-])c2nonc12` belongs 57.4% (active). As for `CCn1c(SCC(=O)N/N=C/C=C/c2ccco2)nnc1-c1ccccc1`, the inhibition is -8.3%. As to `O=C(CNc1cccc2ccccc12)N/N=C/c1ccc([N+](=O)[O-])cc1`, the inhibition is 18.1%. For the compound `Cc1cccc(C)c1OCC(=O)N/N=C/c1cc2c(cc1[N+](=O)[O-])OCO2`, the inhibition is -72.5%. Regarding `CC1CCCCN1C(=O)CSc1nnc(-c2c[nH]c3ccccc23)o1` (stereo not given), the inhibition is -3.8%.

In the case of `COc1ccc(-c2cc(C(=O)Nc3c(C)nn(Cc4ccc(Cl)cc4)c3C)no2)cc1`, the inhibition is 1.1%. Regarding `COc1ccc(N(C)S(=O)(=O)c2cccc(C(=O)NCC3CCCO3)c2)cc1` (stereo not given), the inhibition is -3.8%.

On to `O=C(Nc1ccccc1)C1=C[C@H](c2ccc(Br)cc2)C[C@H](OCc2ccc(CO)cc2)O1`, for which the inhibition was 13.9%. To `COc1ccc(CN2CCNC(=O)C2CC(=O)N2CCCCO2)cc1OC` (stereo not given) belongs 45.9%; to `C=CCc1cccc(C=Nc2ccc(Br)cc2)c1O`, -8.2%. Turning to `Cc1ccc(/C=N\NC(=O)C2COc3cc4ccccc4cc3O2)o1` (stereo not given), the inhibition was 0.7%.

On to `COc1cc(NC(=O)C2=C(N3CCOCC3)/C(=C/c3ccc(Cl)cc3)CC2)cc(OC)c1OC`, for which the inhibition was 23.9%. As for `CCCCC1NC(=S)N(C2CCCCC2)C1=O` (stereo not given), the inhibition was -7.2%. Consider `COCCNC(=S)Nc1cccc2cnccc12`, for which the inhibition is 48%. As for `Cc1cccc(NC(=O)c2ccoc2C)n1`, the inhibition was 9.2%. Consider `CCCCn1c(NC(=O)c2ccc(Br)o2)c(S(=O)(=O)c2ccccc2)c2nc3ccccc3nc21`, for which the inhibition is 5.9%. To `CCCC(=O)OCCNc1cc(Sc2nc3ccccc3[nH]2)c2nonc2c1[N+](=O)[O-]` belongs 33%; to `Cc1ccccc1Nc1nc(N)nc(CN2CCN(Cc3ccc4c(c3)OCO4)CC2)n1`, -1.7%; to `c1ccc(N2CCN(Cc3ccnc4ccccc34)CC2)cc1`, -101%. Turning to `Cc1cccc(OCC(=O)Nc2ccc3nc(C)sc3c2)c1`, the inhibition is -10.9%. Turning to `Cc1ccc(SC(C)C(=O)NCc2ccncc2)cc1` (stereo not given), the inhibition is 11.4%. Turning to `Cc1cc(N2CCOCC2)nc2ccc(NC(=S)N3CCN(c4ccccc4)CC3)cc12`, the inhibition was 52.5% (active).

Regarding `O=C(c1ccccc1F)c1cc2c(cc1[N+](=O)[O-])OCCO2`, the inhibition is 51.7% (active).

`CCOC(=O)COc1ccc2ccccc2c1/C=C/[N+](=O)[O-]`: the inhibition was 54.6% (active). Turning to `CN(C)c1ccc(Cl)cc1N`, the inhibition is 53.2% (active). To `O=C1C=CC(=O)C(C2=C3C(=O)N(CCc4ccccc4)CC(=O)N3CCC2)=C1` belongs 50.6% (active). To `CCn1c(C)c(C(C)=O)c(N2CCN(c3ccccc3)CC2)nc1=S` belongs -20.8%. As for `CCCCCNCc1cccn1C`, the inhibition is -9.2%. As for `O=C(Nc1ccc2[nH]c(=O)[nH]c2c1)Nc1ccc(F)cc1F`, the inhibition is 55.8% (active). Turning to `O=C(Sc1cccc2cccnc12)c1ccc(F)cc1`, the inhibition was 11.3%.
